Data: PubChem BioAssay AID1259416 (Broad Institute, 2018)
Values joined by “and” are separate entries in the source; they are usually repeats but may differ in a detail not shown here. Equal entries are not always repeated. The whole screen tested about 69,000 compounds, of which about 2,600 (3.8%) were called active. This excerpt belongs to a sample that is enriched for actives. A number with no mark means an inactive call. No stated cut-off is given here; in the data, active means activity change below about -70% (passing the limit was not always enough); inconclusive means no clear call, values can overlap the other calls.

Test: T. gondii growth inhibition with IFN-gamma, primary screen, cell-based (AID 1259416);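 further: host cells are HeLa cells infected with Toxoplasma gondii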
Details: Toxoplasma gondii growth in IFN-gamma-treated host cells; hits give low values; concentration not given here

Compound	activity change, negative = inhibition
COC(=O)c1cc2n(n1)CCN(S(=O)(=O)c1ccc(C)cc1OC)C2	-2.93%
COc1ccc(-c2cccc(-c3nnc(C)s3)c2)c(OC)c1	-81.9% (active)
Cc1ccc(NC(=O)CN2C(=O)CCc3cc(S(=O)(=O)N4CCCCC4C)ccc32)cc1N(C)C (centres undefined)	-103% (active)
COc1cccc(NC(=O)N2CCC3(CC2)CC(=O)c2ccccc2O3)c1	-5.86%
CN(C)C(=O)CN1CC2CN(Cc3ccncc3)CCC2(c2ccccc2)C1 (centres undefined)	-2.67%
O=S(=O)(c1ccc(Cl)c(Cl)c1)N1CCc2c([nH]c3ccccc23)C1C(F)(F)F (centres undefined)	-82.6% (active)
O=C(O)C1CSC(C2CC=CCC2)N1 (centres undefined)	3.83%
Cc1ccc(-c2ccccc2[C@H]2[C@@H](C#N)N(c3ncc(-c4ccccc4)s3)[C@@H]2CO)cc1	-77.5% (active)
Cc1ccc(-c2nc(Cn3nnc(C(=O)NCc4ccccn4)c3C)c(C)o2)cc1	-57.8%
Cc1cc(C)c(C#N)c(Sc2ccc(Cl)cc2)n1	-73.5% (active)
CCC(NC(=O)CCn1c(C)cc2ccccc21)c1cccnc1 (centres undefined)	0.306%
COc1ccccc1OCc1cc(C(=O)NCCF)n[nH]1	35.8%
CC(C)Cc1cc(C(=O)N2CCCC3(CN(C)C(=O)O3)C2)on1 (centres undefined)	3.84%
Cc1nc2ccccc2c(=O)n1-c1cccc2ccccc12	0.633%
CCOC(=O)c1cccnc1-c1ccc(OC)nc1	14.5%
C[C@H](CO)N1C[C@H](C)[C@H](CN(C)Cc2ccncc2)Oc2ccc(NS(=O)(=O)c3ccc(F)cc3)cc2CC1=O	33.3%
COCCNC(=O)C[C@@H]1CC[C@H]2[C@H](COc3ccc(NS(=O)(=O)c4ccc(Cl)cc4)cc3C(=O)N2C)O1	-37.6%
CC(=O)Nc1ccccc1OC(=O)N1CCOCC1	0.117%
CN1CCN([C@H]2CN(Cc3ncc[nH]3)C[C@@H]2O)CC1	28%
COc1ccc(-c2nc3ccccc3n2-c2cc(C(C)(C)C)c(O)c(C(C)(C)C)c2)cc1	-86.1% (active)

Compound	activity change, negative = inhibition
Cc1cccc2[nH]nc(-c3cc(NCCN(C)C)nc4[nH]ccc34)c12	-0.259%
O=C(c1cn(-c2ccccc2)nn1)N(Cc1ccsc1)CC1CCCO1 (centres undefined)	1.85%
O=C(CN1CCN(c2ccccn2)CC1)Nc1ccc(Br)cc1	-9%
Cc1oc(-c2cccc(Oc3ccccc3)c2)nc1CN1[C@@H]2CC[C@H]1CNC(=O)C2	-8.53%
O=C(CC1COCCN1)NCCC(c1ccccc1)c1ccccc1 (centres undefined)	-9.21%
COc1ccccc1-c1nc(Cc2noc(-c3cccnc3)n2)c(C)o1	-62.2%
COc1cccc(C(=O)Nc2ccc(-c3nc(Cn4nc(C)c(C)c4C)c(C)o3)cc2)c1	-97.6% (active)
COCCn1cc(-c2nc(C(=O)NCCc3cccnc3)c3ccccn23)nc1C	-8.4%
CCCC(=O)Nc1ccc2c(c1)OC[C@@H](C)N(CC1CCOCC1)C[C@H](C)[C@H](OC)CN(C)C2=O	-83.2% (active)
O=C(NCc1cccnc1)C1=NOC2(CCCN(C(=O)Cc3ccc(F)cc3)C2)C1 (centres undefined)	53.7%
COc1ncc(-c2cccc(C(C)N3CCCC3)c2)c(OC)n1 (centres undefined)	-10.7%
CC(=O)N1C[C@@H]2[C@H](c3ccccc31)[C@H](CO)N2Cc1ccc(Cl)cc1	2.64%
COc1ccc(CCCOC(Cn2ccnc2)c2ccc(OC)cc2)cc1 (centres undefined)	-83.3% (active)
CCOC(=O)c1nc(NCCc2c[nH]c3ccc(Cl)cc23)c2c(C)noc2n1	46.7%
O=C(NCCc1c[nH]c2ccccc12)c1cc(=O)nc2sc(N3CCCC3)nn12	5.09%
Cc1cccnc1CN(C)C(=O)c1cc(CN2CCC(Cc3ccccc3)CC2)on1	9.1%
c1cncc(-c2nc3c(c(NCCC4CCOC4)n2)CCNC3)c1 (centres undefined)	-9.13%
COCc1cnc2n1CCN(C(=O)c1oc3ccccc3c1C)C2C (centres undefined)	1.32%
CC(C)c1cc(C(=O)NCCCc2nc3ccccc3n2C)n(C)n1	-0.0637%
O=C(Oc1ccc(Cl)cc1)c1snnc1-c1ccccc1	-78% (active)

Compound	activity change, negative = inhibition
CCCCc1ncc(CN2CCN(c3ccccc3OC)CC2C)[nH]1 (centres undefined)	-2.06%
O=C(C1CC=CC1)N1CCC2(CCN(Cc3cccc(F)c3)CC2)C1	-9.86%
C=CCOCC12CCCOC1CCN(S(=O)(=O)c1cccnc1)C2 (centres undefined)	40.1%
O=C1c2ccccc2C(=O)C1c1ccccc1	-11.2% and 19.1%
CCc1nc(CN2CCC3(CC2)C(=O)N(CCc2ccccc2)C(=O)N3C)c(C)[nH]1	-3.85%
Cc1ccn(CC(=O)N2CCN3CCNC(=O)C3C2)n1 (centres undefined)	-2.78%
COc1c(C)c2c(c(O)c1C/C=C(\C)CCC(=O)O)C(=O)OC2	-91.9% (active)
Cc1ccc(C2c3[nH]c4ccccc4c3CCN2C(=O)c2cccc(C)c2)cc1 (centres undefined)	226%
O=C(NC1CC1)c1cc2n(n1)CCN(C(=O)CCn1nnc3ccccc31)C2	-45.8%
Cc1cc(C(=O)N2CCCC(N(C)C)CC2)sc1C (centres undefined)	8.26%
CCOCC1CN(Cc2ccc3c(c2)OCO3)Cc2cncn2C1 (centres undefined)	-0.275%
O=C(c1ccc(F)cc1)N1CCc2c([nH]c3ccccc23)C1c1ccccc1 (centres undefined)	63%
COc1ccc(-c2noc(-c3c(O)c4ccccc4n(C)c3=O)n2)cc1F	31.1%
Cc1noc(C)c1CN1CC2C[C@H](C(=O)NCCN(C)C)N(C)C2C1 (some centres undefined)	-7.4%
Cc1ccc(Cl)cc1NC(=O)c1nnn(Cc2nc(-c3cccc(Cl)c3)oc2C)c1C	55.8%
Cc1ccc(C(=O)NC(=S)Nc2cccc(NC(=O)c3ccccc3)c2)cc1C	-63.6%
COc1ccccc1CN1[C@@H]2CNC[C@H]1C2c1ccc(-c2cccc(C#N)c2)cc1 (some centres undefined)	-25.9% and -32%
CCc1cnc(N2[C@H](C#N)[C@H](c3ccccc3-c3ccccc3C)[C@H]2CO)s1	18.5%
CCOC(=O)c1oc2ccc(S(=O)(=O)Nc3ccc4[nH]c(=O)[nH]c4c3)cc2c1C	75.3%
